Results: paper PMC5540273 (PLoS ONE, 2017)

What was measured:
Conditions in all cases: concentration: 1 μM, replicates: in singlicate; n = 1
AURKC = test system: AURKC
AXL = test system: AXL
BIKE = test system: T1, BIKE
T1 construct: gene BMP2K

BLK = test system: BLK
BMPR1A = test system: BMPR1A
BMPR1B = test system: BMPR1B
BMPR2 = test system: BMPR2
BMX = test system: BMX
BRAF = test system: BRAF
BRK = test system: T2, BRK
T2 construct: gene PTK6

BRSK1 = test system: BRSK1
BRSK2 = test system: BRSK2
BTK = test system: BTK
BUB1 = test system: BUB1
CAMK1B = test system: CAMK1B
CAMK1D = test system: CAMK1D
CAMK1G = test system: CAMK1G
CAMK1 = test system: CAMK1
CAMK2A = test system: CAMK2A
CAMK2B = test system: CAMK2B
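Further: KINOMEscan kinase panel screen.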

Row | Structure (SMILES) | %Inh (AURKC) | %Inh (AXL) | %Inh (BIKE) | %Inh (BLK) | %Inh (BMPR1A) | %Inh (BMPR1B) | %Inh (BMPR2) | %Inh (BMX) | %Inh (BRAF) | %Inh (BRK) | %Inh (BRSK1) | %Inh (BRSK2) | %Inh (BTK) | %Inh (BUB1) | %Inh (CAMK1B) | %Inh (CAMK1D) | %Inh (CAMK1G) | %Inh (CAMK1) | %Inh (CAMK2A) | %Inh (CAMK2B)
1 | CSc1nn2c(=O)cc(N3CCOCC3)nc2n1Cc1cccc(Cl)c1Cl [GSK2347225] | 11% | 45% | 29% | 52% | 19% | 1% | 0% | 6% | 0% | 17% | 0% | 0% | 0% | 0% | 0% | 8% | 17% | 0% | 0% | 0%
2 | Nc1nc(-c2ccc3c(N)n[nH]c3c2)cc(N2CCC[C@@H](C(=O)Nc3ccccc3)C2)n1.O=C(O)C(F)(F)F.O=C(O)C(F)(F)F [GSK2288359] | 34% | 0% | 29% | 0% | 0% | 0% | 10% | 0% | 5% | 5% | 0% | 0% | 0% | 0% | 26% | 11% | 0% | 5% | 0% | 0%
3 | O=C(NCCCN1CCCC1=O)c1cnc(NCc2cc(Cl)ccc2Cl)nc1NC1CCNCC1 | 0% | 41% | 4% | 0% | 6% | 0% | 0% | 0% | 39% | 0% | 6% | 0% | 0% | 0% | 21% | 6% | 0% | 0% | 0% | 0%
4 | O=C(Nc1ccccc1)Nc1ccc(Oc2ccc3nccn3n2)cc1 | 16% | 0% | 0% | 13% | 18% | 6% | 0% | 8% | 0% | 0% | 0% | 0% | 0% | 0% | 0% | 0% | 0% | 0% | 0% | 0%
5 | FC(F)(F)c1ccc(-c2cc(-c3c[nH]nc3-c3ccccn3)ccn2)cc1 [GW599550] | 14% | 20% | 13% | 39% | 0% | 0% | 25% | 19% | 0% | 8% | 0% | 0% | 0% | 55% | 35% | 22% | 1% | 23% | 0% | 0%
6 | Clc1cc(Nc2ncnc3cc[nH]c23)ccc1OCc1ccccn1 | 0% | 19% | 0% | 0% | 25% | 8% | 17% | 20% | 0% | 4% | 0% | 1% | 0% | 0% | 4% | 33% | 27% | 35% | 0% | 0%
7 | O=C(Nc1n[nH]c2nc(-c3ccco3)c(Br)cc12)c1ccc(CN2CCCC2)cc1.O=C(O)[C@H](O)[C@@H](O)C(=O)O [SB-742352] | 0% | 51% | 0% | 0% | 0% | 0% | 0% | 8% | 0% | 0% | 51% | 24% | 0% | 0% | 0% | 8% | 0% | 0% | 2% | 0%
8 | CCC(CC)(CC)n1cnc2c(N)ncnc21 [SKF-97620] | 0% | 0% | 0% | 0% | 7% | 16% | 53% | 0% | 10% | 0% | 0% | 15% | 0% | 48% | 18% | 4% | 6% | 3% | 0% | 0%
9 | O=c1cc(N2CCOCC2)nc2n(Cc3cccc(Cl)c3)ccn12 [GSK2296823] | 1% | 0% | 20% | 9% | 0% | 0% | 0% | 20% | 10% | 7% | 25% | 0% | 0% | 18% | 22% | 22% | 0% | 0% | 0% | 0%
10 | Cc1ccc(O)cc1Nc1cc(C(F)(F)F)nc2ccc(-c3ccncc3)cc12 [GW630823] | 5% | 0% | 7% | 12% | 0% | 0% | 0% | 17% | 0% | 11% | 3% | 0% | 0% | 0% | 0% | 14% | 1% | 8% | 20% | 2%
11 | Cn1ccc2ncnc(Nc3ccc(Oc4cccc(Cl)c4)c(Cl)c3)c21 | 0% | 0% | 0% | 14% | 22% | 0% | 29% | 13% | 0% | 17% | 13% | 0% | 0% | 12% | 0% | 11% | 5% | 22% | 9% | 0%
12 | CC(=O)Nc1n[nH]c2ncc(-c3ccccc3)cc12 [SB-548492] | 32% | 21% | 7% | 28% | 30% | 21% | 47% | 13% | 0% | 0% | 21% | 0% | 0% | 0% | 0% | 18% | 0% | 35% | 4% | 0%
13 | Fc1ccc(Nc2nccc(-c3c(-c4ccc(Cl)cc4)nn4ncccc34)n2)cc1F [GW829058] | 0% | 1% | 0% | 0% | 18% | 18% | 32% | 5% | 37% | 6% | 0% | 4% | 75% | 35% | 13% | 32% | 0% | 22% | 16% | 18%
14 | CCc1nc(-c2cccc(N(C)S(=O)(=O)c3ccccc3)c2)c(-c2ccnc(Nc3ccc(N4CCN(C(C)=O)CC4)nc3)n2)s1 [GSK1645895] | 0% | 0% | 0% | 64% | 0% | 0% | 0% | 15% | 60% | 31% | 0% | 0% | 0% | 0% | 27% | 29% | 16% | 45% | 0% | 0%
15 | Cl.Cn1ccc(-c2cccc(Nc3ccnc4cc(-c5nccs5)ccc34)c2)n1 [GW525701] | 0% | 0% | 0% | 15% | 0% | 0% | 16% | 0% | 0% | 5% | 0% | 38% | 0% | 62% | 3% | 3% | 38% | 0% | 0% | 0%
16 | CCn1c(-c2ccncc2)nc2cnccc21 [SB-735216] | 0% | 24% | 8% | 0% | 4% | 0% | 24% | 17% | 19% | 3% | 0% | 0% | 28% | 15% | 45% | 6% | 0% | 0% | 0% | 0%

Row | Structure (SMILES) | %Inh (AURKC) | %Inh (AXL) | %Inh (BIKE) | %Inh (BLK) | %Inh (BMPR1A) | %Inh (BMPR1B) | %Inh (BMPR2) | %Inh (BMX) | %Inh (BRAF) | %Inh (BRK) | %Inh (BRSK1) | %Inh (BRSK2) | %Inh (BTK) | %Inh (BUB1) | %Inh (CAMK1B) | %Inh (CAMK1D) | %Inh (CAMK1G) | %Inh (CAMK1) | %Inh (CAMK2A) | %Inh (CAMK2B)
17 | FC(F)(F)c1cc(Nc2nccc(-c3c(-c4ccc(Cl)cc4)nn4ncccc34)n2)ccc1Cl [GW829351] | 0% | 0% | 0% | 0% | 0% | 0% | 4% | 0% | 0% | 0% | 0% | 0% | 0% | 19% | 0% | 0% | 0% | 0% | 30% | 27%
18 | COc1ccc(NC(=O)c2ccc(-c3cc(-c4nnc(C)o4)ccc3C)cc2)cc1 [GW595885] | 5% | 0% | 14% | 34% | 0% | 0% | 0% | 10% | 1% | 11% | 0% | 0% | 0% | 40% | 4% | 8% | 0% | 4% | 0% | 0%
19 | C[C@H]1CC[C@@H](C(=O)Nc2ccccc2)CN1c1cc(-c2ccc3c(N)n[nH]c3c2)nc(N)n1 [GSK2283293] | 25% | 0% | 23% | 50% | 0% | 0% | 0% | 7% | 0% | 19% | 0% | 0% | 0% | 49% | 23% | 17% | 0% | 11% | 0% | 0%
20 | Cl.c1ccc(Cn2ncc3cc(Nc4ncnc5ccccc45)ccc32)cc1 [GW273749] | 0% | 0% | 0% | 17% | 0% | 0% | 0% | 0% | 0% | 0% | 0% | 0% | 0% | 0% | 13% | 17% | 23% | 28% | 2% | 0%
21 | Nc1nc(-c2ccc3c(N)n[nH]c3c2)cc(N2CCCCC2)n1 [GSK2228768] | 23% | 0% | 56% | 4% | 0% | 0% | 0% | 0% | 0% | 0% | 5% | 0% | 0% | 21% | 8% | 5% | 0% | 13% | 0% | 0%
22 | COc1ccc(NC(=O)Nc2ccc(C)c(-c3ccc(C(=O)Nc4ccncc4)cc3)c2)cc1 [GSK1398475] | 0% | 0% | 0% | 28% | 0% | 0% | 0% | 14% | 0% | 32% | 0% | 0% | 0% | 28% | 1% | 3% | 0% | 4% | 0% | 0%
23 | CS(=O)(=O)CCNCc1nc(-c2ccc3ncnc(Nc4ccc(OCc5cccc(F)c5)c(Cl)c4)c3c2)cs1.Cl [GW583340] | 0% | 0% | 0% | 25% | 0% | 0% | 0% | 0% | 0% | 0% | 0% | 0% | 0% | 0% | 6% | 15% | 2% | 20% | 0% | 0%
24 | COc1ccc(-c2oc3ncnc(N)c3c2-c2ccc(OC)cc2)cc1 [SB-589132] | 0% | 13% | 0% | 66% | 0% | 0% | 30% | 0% | 38% | 15% | 12% | 0% | 54% | 64% | 13% | 7% | 0% | 19% | 0% | 0%
25 | C[C@@H]1CCN(C(=O)CO)C[C@@H]1N(C)c1ncnc2[nH]ccc12 | 0% | 0% | 19% | 2% | 23% | 0% | 0% | 0% | 0% | 0% | 13% | 0% | 0% | 0% | 29% | 0% | 0% | 0% | 0% | 0%
26 | Cl.Cl.c1ccc(-c2cc3ccncc3cc2OC2CCNCC2)cc1 [GSK1122999] | 28% | 27% | 27% | 41% | 0% | 0% | 0% | 17% | 0% | 8% | 17% | 6% | 0% | 0% | 0% | 20% | 29% | 3% | 0% | 0%
27 | COc1ccc(Nc2nccc(N3CCC(NC(=O)Nc4ccc5c(c4)OCO5)C3)n2)cc1 (centres unmarked) [GSK1379745] | 43% | 22% | 33% | 25% | 13% | 0% | 23% | 13% | 2% | 10% | 0% | 2% | 32% | 33% | 0% | 8% | 4% | 8% | 0% | 1%
28 | CSc1ccc(NC2=C(c3ccccc3Cl)C(=O)NC2=O)cc1 [SB-342411] | 13% | 3% | 19% | 0% | 0% | 0% | 5% | 34% | 21% | 14% | 0% | 12% | 0% | 0% | 0% | 22% | 19% | 3% | 18% | 13%
29 | Cc1ccc(C)c(NC(=O)NCCNc2ccnc(Nc3ccc(F)cc3)n2)c1 [GSK1379878] | 15% | 0% | 20% | 33% | 0% | 0% | 0% | 0% | 0% | 1% | 0% | 0% | 0% | 14% | 28% | 2% | 62% | 5% | 0% | 0%
30 | Nc1nc(-c2cccnc2)c(-c2ccnc3ccccc23)s1 [GW684083] | 10% | 7% | 34% | 58% | 0% | 55% | 28% | 34% | 0% | 9% | 10% | 0% | 8% | 58% | 0% | 6% | 0% | 8% | 0% | 0%
31 | COc1cc2ncnc(Nc3ccc(OCc4ccccc4Br)c(Cl)c3)c2cc1OC.Cl [GI261590] | 42% | 19% | 5% | 49% | 0% | 0% | 15% | 4% | 7% | 66% | 0% | 37% | 0% | 66% | 21% | 0% | 0% | 12% | 0% | 0%
